# Screening data as filed in PubChem.
# hcDAF-12 act = H. contortus DAF-12 activation, primary screen; HEK293 hcDAF-12 lit1-tk-luc reporter, luminescence; 0% DMSO, 100% Δ7-dafachronic acid; actives 1.4% (n = 370,000); activation, % at 6.8 µM;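 active means activation above the mean of all tested compounds plus 3 SD, cut at about 5.5% in these data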;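 further: 100% = response to 3 µM Δ7-dafachronic acid high control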
# DAX1 inh-1 = inhibits human nuclear receptor DAX1; P51843; HEK293 Gal4-DAX1 luciferase reporter, luminescence; inhibition, % at 6.75 µM; actives 0.99% (n = 340,000);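 active means inhibition above the mean over all tested compounds plus 3 SD, cut at about 4.2% in these data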;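 further: 0% = DAX1-transfected cells with DMSO and 100% = empty-vector control cells with DMSO; inhibition shows as a rise in luminescence from relieved DAX1 repression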
# Target sequence (P51843 207-470 limits assumed): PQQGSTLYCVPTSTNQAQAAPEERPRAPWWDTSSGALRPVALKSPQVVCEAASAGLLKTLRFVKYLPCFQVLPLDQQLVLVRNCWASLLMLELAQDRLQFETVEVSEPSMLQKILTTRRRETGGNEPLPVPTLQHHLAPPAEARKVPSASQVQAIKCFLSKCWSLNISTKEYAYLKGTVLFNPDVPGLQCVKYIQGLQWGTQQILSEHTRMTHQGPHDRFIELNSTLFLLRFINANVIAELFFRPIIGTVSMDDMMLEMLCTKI
# hgDAF-12 ag = hgDAF-12 agonism, primary luciferase screen; HEK293 GAL4-hgDAF12 UAS-luciferase reporter, agonist luminescence; normalized to butyrate control; activation, % at 6.8 µM; actives 1.8% (n = 370,000);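 active means activation above a cutoff set at the mean of all screened compounds plus 3 SD, cut at about 10% in these data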;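 further: 0% = DMSO wells and 100% = sodium butyrate wells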
# DAX1 inh-2 = inhibitors of DAX1 repression of SF-1 activated StAR promoter; HEK293T StAR-luciferase reporter, SF-1/DAX-1 repression relief; inhibition, % at 6.8 µM; actives 1.1% (n = 370,000);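 active means inhibition above the mean over all tested compounds plus 3 SD, cut at about 3.6% in these data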;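 further: 0% = DAX-1 cells with DMSO and 100% = cells lacking DAX-1 with DMSO; higher inhibition means more luminescence from relief of DAX-1 repression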
# ssDAF-12 act = S. stercoralis DAF-12 activation, primary screen | HEK293 ssDAF-12/GRIP1 lit1-tk-luc reporter, luminescence; % of 3 µM dafachronic acid response | activation, % at 6.8 µM | actives 1% (n = 370,000);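 active means activation above the mean over all tested compounds plus 3 SD, cut at about 0.9% in these data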;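 further: 0% = DMSO-only wells and 100% = 3 µM delta7-dafachronic acid wells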
# The depositor's hits bear a star; · = no result shown. Shown are actives, neighbours in structure and some others; about 4.1% of the full set was active somewhere.
SMILES,hcDAF-12 act,DAX1 inh-1,hgDAF-12 ag,DAX1 inh-2,ssDAF-12 act
O=C(NCCc1c[nH]c2ccccc12)c1cc(S(=O)(=O)N2CCCCC2)ccc1N1CCOCC1,1.6,-1.0,0.8,0.3,1.9*
O=C(NNC(=O)c1cccs1)c1csc(N2CCOCC2)n1,-0.9,0.0,1.7,0.3,1.2*
C=C(C)CSc1nc2nc(C)c(Br)cc2[nH]1,-0.2,6.0*,4.9,1.5,-1.7
COc1ccc2nc(Nc3nc(C)c(C(C)=O)s3)sc2c1,0.6,1.5,12.8*,1.3,-0.5
COC(=O)[C@]12C[C@H](CC(=O)N3CCSCC3)C(=O)N(CCC3=CCCCC3)C1=C[C@H](C1CCCC1)O[C@@H]2C,-1.5,·,8.0,-0.6,-1.7
Cc1ccc(NC(=S)NCc2ccc3c(c2)OCO3)cc1,-0.7,1.7,-0.4,1.0,-0.2
O=C(N/N=C/c1cccnc1)c1cccc(Br)c1,3.3,2.0,1.4,0.6,-1.2
Cc1noc(C)c1NC(=O)Nc1ccc2c(c1)C(=O)N([C@H](C)CO)C[C@H](C)[C@@H](CN(C)S(=O)(=O)c1ccc(Cl)cc1)OCCCC[C@@H](C)O2,-0.8,6.1*,-2.0,0.2,-0.7
COc1ccc2c(CC(=O)N3CCc4ccccc43)coc2c1,5.8*,0.7,10.2,2.9,0.5
CCc1ccc(OCc2cnc(Cl)s2)cc1,1.6,4.4*,-0.6,0.9,-1.5
CC(=O)Nc1ccc(/C=N/OCC(=O)Nc2ccc(C)cc2)cc1,2.4,0.7,11.5*,0.5,-0.3
COC(=O)[C@H](CC(C)C)N(CCCc1cn(Cc2ccc(C)cc2)nn1)S(=O)(=O)c1ccc(F)cc1Br,-3.0,·,-6.0,-2.2,-1.8
C[C@@H](C(=O)Nc1nccs1)N1C(=O)C2CC=CCC2C1=O (some centres not stated),-0.3,4.8*,-0.5,1.2,-0.6
CC(C)C(=O)NNc1nc2ccccc2s1,6.2*,-0.3,8.7,0.9,-0.8
Cc1ccc(NC(=O)CN2C(=O)CCSc3ccccc32)cc1C,-2.6,·,-2.8,-1.2,-1.4
C/C(=N\NC(=O)c1cc(C(C)C)[nH]n1)c1ccncc1,0.6,-1.0,-1.0,0.3,-0.8
C/C(Cn1nnc([N+](=O)[O-])n1)=N\NC(=O)c1ccccc1,-0.9,-0.1,4.9,-0.2,-0.7
COCCN1Cc2cc(C(=O)OC)c3c(c2C1=O)c1cc(F)ccc1n3S(=O)(=O)c1cccc(C)c1,-0.8,·,-0.2,-0.6,-1.2
COC(=O)c1cc2c(c3c4cc(C)ccc4n(S(=O)(=O)c4cccc(C)c4)c13)C(=O)N(Cc1ccc(C(F)(F)F)cc1)C2,1.6,·,0.3,0.3,-0.5
CN(C)c1ccc(/C=N/NC(=O)c2ccccn2)cc1,5.4,0.9,12.5*,2.7,1.3*
O=C(OCc1ccc([N+](=O)[O-])cc1)c1ccc2ccccc2n1,4.3,-1.8,0.5,0.3,-0.6
COc1ccc(C(CC(=O)c2ccc3c(c2)OCO3)C(=O)O)cc1OC (configuration not stated),0.3,2.5,1.1,-0.7,4.0*
O=C(O)c1nccnc1C(=O)Nc1ccc(S(=O)(=O)N2CCOCC2)cc1,-0.5,0.9,-2.8,-0.3,1.8*
O=C(O)/C=C\C(=O)Nc1ccccc1C#Cc1ccccc1,1.1,2.4,10.5*,1.0,-1.2
CO/N=C(\CCC(=O)O)c1cccs1,-1.1,1.0,11.4*,0.7,-1.5
SMILES,hcDAF-12 act,DAX1 inh-1,hgDAF-12 ag,DAX1 inh-2,ssDAF-12 act
CCCCNS(=O)(=O)/C=C/c1cc2c(cc1CNC(=O)OC(C)(C)C)OCO2,-2.7,·,0.1,-1.3,-0.9
CN(C)CCN1C(=O)C(=O)/C(=C(/O)c2ccc3c(c2)OCCO3)C1c1ccccn1 (configuration not stated),1.3,5.2*,3.7,0.1,-1.0
Cc1cccc(CN2C(=O)c3ccccc3S(=O)(=O)c3ccc(C(=O)NCCCN4CCCC4)cc32)c1,2.2,0.1,2.8,1.4,-0.5
CC(=O)ON=C1C=CC(=C(C#N)c2ccccc2)C=C1,-0.4,·,-4.7,-5.8,-1.2
COCc1cc(N2CCN(C(=O)OC(C)(C)C)C[C@H]2C)ccc1N1CCN(Cc2ccccc2)[C@H](C)C1,-1.5,·,-0.3,-1.3,-0.5
O=C1c2ccccc2/C(=C\c2ccc(O[C@@H]3CCCCO3)cc2)N1c1ccccc1,2.2,·,10.5*,0.9,-1.4
O=C(OCc1cn(Cc2ccc(F)c(F)c2)nn1)N1CCOCC1,-0.2,·,-2.6,0.3,-1.5
Cc1[nH]c2ccccc2c1CC(=O)Nc1ccc(Nc2ccncc2)cc1,4.7,·,3.0,-1.6,2.1*
O=Cc1ccc(OCC(=O)N2CCc3ccccc32)c(Br)c1,2.2,0.3,6.8,2.1,-0.3
O=C(Nc1cc(Br)ccc1O)c1cc(-c2ccccc2)on1,3.5,1.9,1.0,0.5,-0.5
COc1ccc([N+](=O)[O-])cc1NC(=S)NC(C)=O,1.1,8.8*,-1.9,0.0,0.3
COC(=O)C1CN(Cc2ccc(C)cc2)CCS(=O)(=O)N1Cc1cn(Cc2ccc(Cl)cc2)nn1 (configuration not stated),-1.0,·,0.9,-1.1,-1.4
COC[C@H]1CCCN1c1ccc2c(c1)OCCCN(C1CC1)S2(=O)=O,-2.2,·,0.5,0.9,-0.6
CC(C)=CC(=O)OCc1cc([N+](=O)[O-])cc2c1OCOC2,1.0,0.5,10.6*,3.8*,1.0*
Cn1nnc2cc(C(=O)Nc3ccccc3F)ccc21,-0.4,-1.6,0.9,0.7,-0.4
O=C(/C=C/c1c(F)cccc1Cl)Nc1ncccn1,5.0,4.6*,6.1,2.1,-0.3
COC(=O)C1=CN(c2ccc(OC)cc2)C(N)=C(C#N)C1c1cccc2ccccc12 (configuration not stated),0.3,·,-4.1,0.2,-0.8
COc1ccc(NC(=O)NCc2ccc3c(c2)OCO3)cc1,-2.5,-0.5,1.9,0.1,-1.2
O=C(NC1CCCC1)c1cc(-c2ccccc2O)on1,2.4,2.9,9.8,2.1,-0.6
O=C(CSc1nnc(-c2ccncc2)n1Cc1ccco1)Nc1ccccc1F,-1.9,6.2*,-2.0,-0.6,-1.7
COc1ccc([C@@]23CCN=C2c2[nH]c4ccccc4c2CCN3)c(N)c1,5.0,·,-1.0,·,-1.2
CCC1CCCCN1C(=O)c1cc2c(=O)n3cccc(C)c3nc2s1 (configuration not stated),·,1.6,·,·,·
CN1C/C(=C/c2ccccc2)N2C(=O)C[C@@H](c3ccccc3)N=C12,-3.6,·,-4.7,0.4,-1.7
CCOC(=O)c1nn(-c2ccc3ccccc3c2)cc1O,1.6,1.1,13.0*,4.4*,-1.6
Cc1cccc(C2Nc3cccc4cccc(c34)N2)c1,5.7*,0.7,-1.0,-0.3,1.2*
CCc1nc2nc(C)c(NS(=O)(=O)c3ccc(CC(C)C)cc3)c(=O)n2[nH]1,-2.0,-0.5,3.0,0.5,-0.8
